# Laboratory results reported in PMC7862700, “An all-to-all approach to the identification of sequence-specific readers for epigenetic DNA modifications on cytosine”.
# Columns and labels:
# Assay in all cases: DAPPL (digital affinity profiling via proximity ligation, sequencing); 10 mM Tris-HCl pH 7.5, 50 mM NaCl, 1 mM DTT, 4% glycerol, room temperature, 30 min; GST-TFs on glutathione beads, 16-mer random dsDNA library, 0.1% formaldehyde crosslink after washing; high values mean tight binding
# FLI1 = target: T1, FLI1 (Homo sapiens, UniProt Q01543 1-452); settings: protein: recombinant; tags: N-terminal GST; dsDNA, one strand shown
# T1 sequence: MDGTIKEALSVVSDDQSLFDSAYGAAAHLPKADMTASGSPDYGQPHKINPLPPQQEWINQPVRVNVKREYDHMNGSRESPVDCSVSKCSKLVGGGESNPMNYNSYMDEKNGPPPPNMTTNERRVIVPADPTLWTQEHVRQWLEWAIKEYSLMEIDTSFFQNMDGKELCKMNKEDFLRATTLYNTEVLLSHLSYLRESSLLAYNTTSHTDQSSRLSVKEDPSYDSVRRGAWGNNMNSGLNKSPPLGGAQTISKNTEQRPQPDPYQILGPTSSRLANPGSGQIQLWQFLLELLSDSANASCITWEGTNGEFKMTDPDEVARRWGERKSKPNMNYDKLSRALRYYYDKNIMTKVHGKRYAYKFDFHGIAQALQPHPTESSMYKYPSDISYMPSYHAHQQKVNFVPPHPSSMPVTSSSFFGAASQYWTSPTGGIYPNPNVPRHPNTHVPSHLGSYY
# Method in brief: (§1)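 Beads coated with glutathione captured GST-fused human transcription factors that had been expressed in yeast, and the factors were then given DNA barcodes and pooled with a tag-only sample. The pools were incubated with 200 nmole of a random double-stranded 16-mer DNA library in Tris/NaCl/DTT/glycerol buffer for 30 min at room temperature, washed, crosslinked with 0.1% formaldehyde and proximity-ligated with BsaI/T4 ligase at 37 °C for 1 h. PCR amplification and Illumina NextSeq500 sequencing came last. Binding signal is each hexamer's read frequency for a factor divided by its frequency for the tag-only sample.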
# ELK1 = target: T2, ELK1 (Homo sapiens, UniProt P19419 1-428); settings: protein: recombinant; tags: N-terminal GST; dsDNA, one strand shown
# T2 sequence: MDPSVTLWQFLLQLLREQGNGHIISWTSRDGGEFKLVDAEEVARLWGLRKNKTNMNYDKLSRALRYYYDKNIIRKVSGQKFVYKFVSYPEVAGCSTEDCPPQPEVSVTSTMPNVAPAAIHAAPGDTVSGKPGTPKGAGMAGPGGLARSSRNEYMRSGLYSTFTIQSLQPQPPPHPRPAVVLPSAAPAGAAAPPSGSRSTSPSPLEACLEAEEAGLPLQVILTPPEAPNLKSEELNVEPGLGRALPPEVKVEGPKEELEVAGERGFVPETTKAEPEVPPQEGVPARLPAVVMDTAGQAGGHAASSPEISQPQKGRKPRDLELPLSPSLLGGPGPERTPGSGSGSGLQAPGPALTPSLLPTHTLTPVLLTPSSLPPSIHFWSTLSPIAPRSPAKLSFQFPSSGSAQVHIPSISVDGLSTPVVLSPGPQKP
# Method in brief: as §1
# GABPA = target: T3, GABPA (Homo sapiens, UniProt Q06546 1-454); settings: protein: recombinant; tags: N-terminal GST; dsDNA, one strand shown
# T3 sequence: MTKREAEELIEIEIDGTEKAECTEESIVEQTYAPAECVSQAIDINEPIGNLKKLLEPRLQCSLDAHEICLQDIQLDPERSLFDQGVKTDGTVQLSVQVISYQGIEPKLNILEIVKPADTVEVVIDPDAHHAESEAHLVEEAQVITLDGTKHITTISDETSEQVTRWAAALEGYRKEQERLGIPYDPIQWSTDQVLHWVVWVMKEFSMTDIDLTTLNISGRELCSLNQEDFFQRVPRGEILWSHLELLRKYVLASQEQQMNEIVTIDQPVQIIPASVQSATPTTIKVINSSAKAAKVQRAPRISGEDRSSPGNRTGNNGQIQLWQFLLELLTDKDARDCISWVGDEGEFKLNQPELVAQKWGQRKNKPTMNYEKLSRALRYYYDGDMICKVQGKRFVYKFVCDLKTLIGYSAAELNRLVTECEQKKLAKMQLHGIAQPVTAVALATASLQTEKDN
# Method in brief: as §1
# ERG = target: T4, ERG (Homo sapiens, UniProt P11308 1-479); settings: protein: recombinant; tags: N-terminal GST; dsDNA, one strand shown
# T4 sequence: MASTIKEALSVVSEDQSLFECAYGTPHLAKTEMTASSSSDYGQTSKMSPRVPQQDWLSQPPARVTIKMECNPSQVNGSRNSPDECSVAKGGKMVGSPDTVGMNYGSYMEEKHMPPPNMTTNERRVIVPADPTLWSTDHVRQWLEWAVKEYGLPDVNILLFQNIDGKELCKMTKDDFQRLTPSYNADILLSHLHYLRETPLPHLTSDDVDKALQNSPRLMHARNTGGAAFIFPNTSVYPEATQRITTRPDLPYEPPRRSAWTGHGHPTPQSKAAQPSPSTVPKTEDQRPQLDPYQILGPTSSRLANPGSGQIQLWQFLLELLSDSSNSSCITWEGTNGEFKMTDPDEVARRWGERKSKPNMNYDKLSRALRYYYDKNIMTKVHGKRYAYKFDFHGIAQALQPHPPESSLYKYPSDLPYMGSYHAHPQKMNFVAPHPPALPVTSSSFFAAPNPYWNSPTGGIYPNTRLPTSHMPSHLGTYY
# Method in brief: as §1
# ELF1 = ELF1 (Homo sapiens, UniProt P32519 1-619); settings: protein: recombinant; tags: N-terminal GST; dsDNA, one strand shown
# Method in brief: as §1
# EHF = target: T5, EHF (Homo sapiens, UniProt Q9NZC4 1-300); settings: protein: recombinant; tags: N-terminal GST; dsDNA, one strand shown
# T5 sequence: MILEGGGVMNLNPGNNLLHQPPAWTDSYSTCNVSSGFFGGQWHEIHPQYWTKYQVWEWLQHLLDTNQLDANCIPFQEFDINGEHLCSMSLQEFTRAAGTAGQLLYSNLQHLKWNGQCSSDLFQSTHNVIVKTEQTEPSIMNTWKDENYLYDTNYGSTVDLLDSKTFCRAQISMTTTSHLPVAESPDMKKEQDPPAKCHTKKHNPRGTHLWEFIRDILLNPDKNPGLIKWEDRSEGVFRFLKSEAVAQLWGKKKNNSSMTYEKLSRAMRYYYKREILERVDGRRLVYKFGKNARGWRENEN
# Method in brief: as §1
# SPI1 = SPI1 (Homo sapiens, UniProt P17947 1-270); settings: protein: recombinant; tags: N-terminal GST; dsDNA, one strand shown
# Method in brief: as §1
# SPIB = SPIB (Homo sapiens, UniProt Q01892 1-262); settings: protein: recombinant; tags: N-terminal GST; dsDNA, one strand shown
# Method in brief: as §1
# ELK3 = target: T6, ELK3 (Homo sapiens, UniProt P41970 1-407); settings: protein: recombinant; tags: N-terminal GST; dsDNA, one strand shown
# T6 sequence: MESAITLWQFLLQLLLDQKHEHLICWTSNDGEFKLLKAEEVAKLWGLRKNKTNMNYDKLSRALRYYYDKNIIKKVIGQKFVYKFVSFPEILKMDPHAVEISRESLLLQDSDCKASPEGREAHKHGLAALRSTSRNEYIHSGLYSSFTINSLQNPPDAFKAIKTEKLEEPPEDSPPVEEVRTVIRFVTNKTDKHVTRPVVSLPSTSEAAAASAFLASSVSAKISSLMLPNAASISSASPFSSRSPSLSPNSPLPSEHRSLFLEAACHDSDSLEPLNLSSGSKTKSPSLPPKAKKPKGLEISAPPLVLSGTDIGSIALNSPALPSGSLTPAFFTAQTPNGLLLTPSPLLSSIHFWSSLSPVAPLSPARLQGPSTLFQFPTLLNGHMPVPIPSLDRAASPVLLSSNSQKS
# Method in brief: as §1
# FEV = target: T7, FEV (Homo sapiens, UniProt Q99581 1-238); settings: protein: recombinant; tags: N-terminal GST; dsDNA, one strand shown
# T7 sequence: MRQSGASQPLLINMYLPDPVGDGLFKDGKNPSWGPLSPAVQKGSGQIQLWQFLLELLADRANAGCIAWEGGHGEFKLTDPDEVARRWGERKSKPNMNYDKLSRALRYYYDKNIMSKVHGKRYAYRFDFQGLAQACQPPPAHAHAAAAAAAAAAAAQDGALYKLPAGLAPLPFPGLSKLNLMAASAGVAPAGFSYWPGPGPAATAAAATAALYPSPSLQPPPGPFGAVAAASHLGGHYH
# Method in brief: as §1
# ETV5 = ETV5 (Homo sapiens, UniProt P41161 1-510); settings: protein: recombinant; tags: N-terminal GST; dsDNA, one strand shown
# Method in brief: as §1
# HSF1 = HSF1 (Homo sapiens, UniProt Q00613 1-529); settings: protein: recombinant; tags: N-terminal GST; chain copies: 3; dsDNA, one strand shown
# Method in brief: as §1
# SPIC = target: T8, SPIC (Homo sapiens, UniProt Q8N5J4 1-248); settings: protein: recombinant; tags: N-terminal GST; dsDNA, one strand shown
# T8 sequence: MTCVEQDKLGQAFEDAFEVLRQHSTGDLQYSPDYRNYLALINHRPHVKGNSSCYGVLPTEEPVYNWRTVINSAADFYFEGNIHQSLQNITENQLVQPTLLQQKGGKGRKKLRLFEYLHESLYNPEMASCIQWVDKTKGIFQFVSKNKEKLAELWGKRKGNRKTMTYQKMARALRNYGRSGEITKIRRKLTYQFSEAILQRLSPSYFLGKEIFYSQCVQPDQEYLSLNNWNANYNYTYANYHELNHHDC
# Method in brief: as §1
# ELF4 = ELF4 (Homo sapiens, UniProt Q99607 1-663); settings: protein: recombinant; tags: N-terminal GST; dsDNA, one strand shown
# Method in brief: as §1
# ELK4 = target: T9, ELK4 (Homo sapiens, UniProt P28324-2 1-405); settings: protein: recombinant; tags: N-terminal GST; dsDNA, one strand shown
# T9 sequence: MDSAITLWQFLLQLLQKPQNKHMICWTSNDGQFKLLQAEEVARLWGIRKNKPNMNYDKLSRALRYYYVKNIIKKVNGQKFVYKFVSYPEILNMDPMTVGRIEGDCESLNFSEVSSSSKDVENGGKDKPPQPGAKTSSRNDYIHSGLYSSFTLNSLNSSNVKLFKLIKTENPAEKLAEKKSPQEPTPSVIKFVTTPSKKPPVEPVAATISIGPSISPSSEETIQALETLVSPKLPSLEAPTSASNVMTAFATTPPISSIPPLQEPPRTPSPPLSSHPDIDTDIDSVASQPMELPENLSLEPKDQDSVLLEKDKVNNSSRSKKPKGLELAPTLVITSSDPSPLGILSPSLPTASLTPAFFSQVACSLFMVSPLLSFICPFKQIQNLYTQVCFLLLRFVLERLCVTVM
# Method in brief: as §1
# ETV2 = target: T10, ETV2 (Homo sapiens, UniProt O00321 1-342); settings: protein: recombinant; tags: N-terminal GST; dsDNA, one strand shown
# T10 sequence: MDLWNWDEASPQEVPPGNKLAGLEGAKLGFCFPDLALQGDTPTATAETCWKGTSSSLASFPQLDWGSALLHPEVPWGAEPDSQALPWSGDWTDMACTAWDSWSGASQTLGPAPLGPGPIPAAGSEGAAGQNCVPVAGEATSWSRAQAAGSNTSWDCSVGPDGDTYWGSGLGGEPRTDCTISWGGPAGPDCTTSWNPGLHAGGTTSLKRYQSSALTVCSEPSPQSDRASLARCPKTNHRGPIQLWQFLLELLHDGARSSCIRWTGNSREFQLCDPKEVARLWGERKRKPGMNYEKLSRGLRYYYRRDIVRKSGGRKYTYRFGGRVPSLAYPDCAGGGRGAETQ
# Method in brief: as §1
# ELF3 = target: T11, ELF3 (Homo sapiens, UniProt P78545 1-371); settings: protein: recombinant; tags: N-terminal GST; dsDNA, one strand shown
# T11 sequence: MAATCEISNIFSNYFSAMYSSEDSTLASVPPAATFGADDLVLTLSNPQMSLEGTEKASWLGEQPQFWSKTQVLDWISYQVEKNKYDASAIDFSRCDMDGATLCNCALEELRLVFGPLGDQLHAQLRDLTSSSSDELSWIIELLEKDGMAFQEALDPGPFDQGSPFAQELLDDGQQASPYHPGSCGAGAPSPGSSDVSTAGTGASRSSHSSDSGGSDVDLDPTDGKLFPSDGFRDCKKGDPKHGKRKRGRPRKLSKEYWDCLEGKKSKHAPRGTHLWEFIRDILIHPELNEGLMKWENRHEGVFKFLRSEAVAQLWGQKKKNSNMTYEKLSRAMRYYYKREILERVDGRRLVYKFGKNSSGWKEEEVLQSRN
# Method in brief: as §1
# CRX = CRX (Homo sapiens, UniProt O43186 1-299); settings: protein: recombinant; tags: N-terminal GST; dsDNA, one strand shown
# Method in brief: as §1
# ETV1 = ETV1 (Homo sapiens, UniProt P50549 1-477); settings: protein: recombinant; tags: N-terminal GST; dsDNA, one strand shown
# Method in brief: as §1
# ELF1, sequence (P32519 whole entry): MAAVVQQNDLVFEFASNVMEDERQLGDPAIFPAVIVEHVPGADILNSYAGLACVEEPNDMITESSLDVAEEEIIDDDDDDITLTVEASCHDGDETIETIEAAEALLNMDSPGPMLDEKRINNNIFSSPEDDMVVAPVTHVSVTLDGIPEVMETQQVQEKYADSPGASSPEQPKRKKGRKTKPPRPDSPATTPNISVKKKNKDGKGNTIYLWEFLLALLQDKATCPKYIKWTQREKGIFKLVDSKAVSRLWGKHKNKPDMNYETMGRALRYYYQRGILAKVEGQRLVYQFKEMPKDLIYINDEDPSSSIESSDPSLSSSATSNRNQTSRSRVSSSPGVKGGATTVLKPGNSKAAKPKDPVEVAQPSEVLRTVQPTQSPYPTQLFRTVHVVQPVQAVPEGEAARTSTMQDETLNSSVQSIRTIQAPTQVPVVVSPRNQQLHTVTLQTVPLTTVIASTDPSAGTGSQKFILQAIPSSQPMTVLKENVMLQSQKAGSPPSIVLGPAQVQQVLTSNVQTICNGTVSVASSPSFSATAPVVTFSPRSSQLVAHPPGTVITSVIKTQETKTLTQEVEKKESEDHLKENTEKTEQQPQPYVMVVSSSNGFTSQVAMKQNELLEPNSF
# ETV5, sequence (P41161 whole entry): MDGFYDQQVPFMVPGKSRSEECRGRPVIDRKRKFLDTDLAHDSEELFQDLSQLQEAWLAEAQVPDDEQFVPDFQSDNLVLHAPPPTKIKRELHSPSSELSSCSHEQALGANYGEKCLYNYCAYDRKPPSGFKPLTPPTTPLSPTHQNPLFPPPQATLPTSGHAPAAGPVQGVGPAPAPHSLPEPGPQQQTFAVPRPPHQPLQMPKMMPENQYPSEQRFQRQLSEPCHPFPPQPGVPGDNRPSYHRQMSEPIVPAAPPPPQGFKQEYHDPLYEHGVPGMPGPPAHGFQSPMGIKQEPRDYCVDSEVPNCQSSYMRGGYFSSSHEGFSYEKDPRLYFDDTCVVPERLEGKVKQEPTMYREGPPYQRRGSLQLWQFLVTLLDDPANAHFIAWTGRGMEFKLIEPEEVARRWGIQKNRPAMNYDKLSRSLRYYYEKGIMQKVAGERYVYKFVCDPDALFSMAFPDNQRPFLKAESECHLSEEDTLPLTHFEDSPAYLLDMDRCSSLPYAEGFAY
# SPIB, sequence (Q01892 whole entry): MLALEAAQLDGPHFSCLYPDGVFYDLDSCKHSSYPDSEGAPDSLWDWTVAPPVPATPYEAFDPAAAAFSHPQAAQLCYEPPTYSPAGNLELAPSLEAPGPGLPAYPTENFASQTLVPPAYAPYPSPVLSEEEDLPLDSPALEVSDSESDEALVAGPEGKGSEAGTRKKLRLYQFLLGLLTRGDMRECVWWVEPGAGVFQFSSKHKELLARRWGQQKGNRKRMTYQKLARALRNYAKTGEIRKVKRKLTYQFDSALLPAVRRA
# ETV1, sequence (P50549 whole entry): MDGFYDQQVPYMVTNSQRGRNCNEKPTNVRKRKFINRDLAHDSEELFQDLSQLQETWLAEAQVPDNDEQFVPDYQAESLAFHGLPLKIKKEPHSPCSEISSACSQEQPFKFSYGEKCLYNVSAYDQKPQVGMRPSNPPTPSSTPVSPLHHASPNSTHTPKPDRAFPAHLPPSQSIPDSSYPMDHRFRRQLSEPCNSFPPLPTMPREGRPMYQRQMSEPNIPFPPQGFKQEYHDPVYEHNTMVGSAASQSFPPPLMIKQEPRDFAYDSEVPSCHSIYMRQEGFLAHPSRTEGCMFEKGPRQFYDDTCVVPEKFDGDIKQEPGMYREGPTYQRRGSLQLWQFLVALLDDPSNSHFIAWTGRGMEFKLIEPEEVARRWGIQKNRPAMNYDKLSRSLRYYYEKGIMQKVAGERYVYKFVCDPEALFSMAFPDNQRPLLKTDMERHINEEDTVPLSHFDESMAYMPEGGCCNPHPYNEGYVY
# CRX, sequence (O43186 whole entry): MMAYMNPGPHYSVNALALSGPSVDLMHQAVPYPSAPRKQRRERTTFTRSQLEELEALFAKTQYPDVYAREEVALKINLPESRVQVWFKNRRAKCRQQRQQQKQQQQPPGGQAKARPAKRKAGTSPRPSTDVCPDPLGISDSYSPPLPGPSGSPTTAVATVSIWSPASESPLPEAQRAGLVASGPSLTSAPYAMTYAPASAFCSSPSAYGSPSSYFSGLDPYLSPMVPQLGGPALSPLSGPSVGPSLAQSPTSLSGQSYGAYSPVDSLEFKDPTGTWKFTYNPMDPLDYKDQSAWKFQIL
# ELF4, sequence (Q99607 whole entry): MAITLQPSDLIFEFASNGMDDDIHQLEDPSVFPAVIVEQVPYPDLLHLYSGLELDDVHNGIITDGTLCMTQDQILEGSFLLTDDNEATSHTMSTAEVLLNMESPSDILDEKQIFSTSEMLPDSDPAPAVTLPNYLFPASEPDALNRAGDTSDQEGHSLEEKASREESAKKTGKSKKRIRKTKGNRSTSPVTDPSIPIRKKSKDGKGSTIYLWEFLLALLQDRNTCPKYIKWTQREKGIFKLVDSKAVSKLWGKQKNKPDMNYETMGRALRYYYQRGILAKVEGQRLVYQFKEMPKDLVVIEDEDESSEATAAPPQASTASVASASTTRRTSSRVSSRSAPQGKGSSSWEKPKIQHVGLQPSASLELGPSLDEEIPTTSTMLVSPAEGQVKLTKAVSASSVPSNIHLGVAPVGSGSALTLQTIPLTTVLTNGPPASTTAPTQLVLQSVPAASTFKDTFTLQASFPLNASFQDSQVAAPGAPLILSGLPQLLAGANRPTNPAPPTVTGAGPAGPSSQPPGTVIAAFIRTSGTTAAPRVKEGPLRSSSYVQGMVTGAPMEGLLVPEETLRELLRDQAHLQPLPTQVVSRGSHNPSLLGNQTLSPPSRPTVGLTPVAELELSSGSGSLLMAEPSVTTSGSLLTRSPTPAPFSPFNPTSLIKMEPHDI
# HSF1, sequence (Q00613 whole entry): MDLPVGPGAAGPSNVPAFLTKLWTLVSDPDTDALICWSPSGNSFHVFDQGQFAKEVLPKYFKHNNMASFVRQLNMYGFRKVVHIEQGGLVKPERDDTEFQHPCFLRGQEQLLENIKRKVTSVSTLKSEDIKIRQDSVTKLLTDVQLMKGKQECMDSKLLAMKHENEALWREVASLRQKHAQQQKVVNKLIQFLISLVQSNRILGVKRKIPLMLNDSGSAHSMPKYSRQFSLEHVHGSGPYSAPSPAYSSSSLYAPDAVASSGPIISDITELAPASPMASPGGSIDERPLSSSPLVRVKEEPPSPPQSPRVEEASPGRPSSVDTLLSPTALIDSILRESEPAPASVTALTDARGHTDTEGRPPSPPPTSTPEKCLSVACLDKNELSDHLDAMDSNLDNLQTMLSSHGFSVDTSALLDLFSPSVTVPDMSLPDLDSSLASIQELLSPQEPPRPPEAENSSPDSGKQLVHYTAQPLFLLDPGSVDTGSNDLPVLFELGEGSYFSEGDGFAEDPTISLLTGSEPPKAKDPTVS
sequence,measurement,setting,value
CTTCCC,binding signal,FLI1,"2.11 fold enrichment (6-mer frequency, TF over GST control)"
same,binding signal,ELK1,"2.06 fold enrichment (6-mer frequency, TF over GST control)"
same,binding signal,GABPA,"2.07 fold enrichment (6-mer frequency, TF over GST control)"
same,binding signal,ERG,"2.19 fold enrichment (6-mer frequency, TF over GST control)"
same,binding signal,ELF1,"2.29 fold enrichment (6-mer frequency, TF over GST control)"
same,binding signal,EHF,"2.4 fold enrichment (6-mer frequency, TF over GST control)"
same,binding signal,SPI1,"3.35 fold enrichment (6-mer frequency, TF over GST control)"
same,binding signal,SPIB,"2.45 fold enrichment (6-mer frequency, TF over GST control)"
same,binding signal,ELK3,"2.08 fold enrichment (6-mer frequency, TF over GST control)"
same,binding signal,FEV,"1.91 fold enrichment (6-mer frequency, TF over GST control)"
same,binding signal,ETV5,"2.24 fold enrichment (6-mer frequency, TF over GST control)"
same,binding signal,HSF1,"1.55 fold enrichment (6-mer frequency, TF over GST control)"
same,binding signal,SPIC,"2.34 fold enrichment (6-mer frequency, TF over GST control)"
same,binding signal,ELF4,"1.95 fold enrichment (6-mer frequency, TF over GST control)"
same,binding signal,ELK4,"1.81 fold enrichment (6-mer frequency, TF over GST control)"
same,binding signal,ETV2,"2.4 fold enrichment (6-mer frequency, TF over GST control)"
same,binding signal,ELF3,"2.12 fold enrichment (6-mer frequency, TF over GST control)"
same,binding signal,CRX,"1.33 fold enrichment (6-mer frequency, TF over GST control)"
same,binding signal,ETV1,"2.01 fold enrichment (6-mer frequency, TF over GST control)"
